Source: PubChem BioAssay
Only some compounds are listed: those with a hit (about 19% of all), similar ones and a draw of the others.
TDP1 cell CPT – qHTS for Inhibitors of human tyrosyl-DNA phosphodiesterase 1 (TDP1): qHTS in cells in presence of CPT | Potency, µM (titrated, usually from 46.2 µM), for inactives: top-dose activity change, negative = growth inhibition, usual class: inhibitors | AID 686979, 2013 | chicken DT40 Tdp1-/-;hTDP1 cells + 20 nM CPT, ATP luminescence, 48 h | 420,000 compounds, 12% hits; also: potency is read from the fitted curve at half-maximal effect; nearly all actives have a fitted effect of over 55% in size
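Cell growth measured by CellTiter-Glo luminescence after a minimum 48 h, 37 C compound exposure with 20 nM CPT in Tdp1-knockout DT40 cells stably expressing hTDP1, seeded 400/well; qHTS titration format.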
HT1080 IDH1KD tx – qHTS for induction of synthetic lethality in tumor cells producing 2HG: qHTS for the HT-1080-IDH1KD cell line. HT-1080 IDH1 knockdown viability, ATP luminescence, 48 h. Potency, µM (top dose mostly 46.1 µM), for the others: at the top dose activity, negative = toxicity, most hits filed as cytotoxic. 360,000 compounds, 2% hits. AID 686971, 2013;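 also: potency is read from the fitted curve at half-maximal effect; 0% = DMSO wells and -100% = cell-free medium wells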
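Luminescent ATP read-out (CellTiter-Glo, 10 min at room temperature) after 48 h compound exposure at 37 °C gave viability of IDH1-knockdown HT-1080 cells. Activity was normalised to DMSO and cell-free wells, then fitted as concentration-response curves.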
DT40 TDP1 no CPT – qHTS for Inhibitors of human tyrosyl-DNA phosphodiesterase 1 (TDP1): qHTS in cells in absence of CPT | DT40 Tdp1-/- hTDP1 cells, no CPT, ATP luminescence, 48 h | Potency, µM (doses to about 46.2 µM), for the others: top-dose activity change, negative = growth inhibition, actives largely listed as inhibitors | 420,000 compounds, 15% hits; also: potency is read from the fitted curve at half-maximal effect; nearly all actives have a fitted effect of over 55% in size
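Growth of hTDP1-complemented DT40 Tdp1-knockout cells is measured by ATP luminescence after at least 48 hr compound exposure at 37 °C, with DMSO substituting for the 20 nM CPT used in the parallel screen.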
IL1B secr inh – qHTS for Inhibitors of Inflammasome Signaling: IL-1-beta AlphaLISA Primary Screen; 360,000 compounds, 4.7% hits; activity change, % at 57.5 µM; THP-1 LPS/ATP IL-1B secretion, AlphaLISA, 16 h; stronger effect = lower value; in the data active = activity change below about -50%; inconclusive = mostly about -30% to -49%
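THP-1 cells pretreated 1 hr with compounds (up to 57.5 uM final), then stimulated with LPS (250 ng/mL final) plus ATP (1.25 mM final); secreted IL-1B measured by AlphaLISA after 16 hr, decreased signal indicating inhibition.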
HT1080NT lethal – qHTS for induction of synthetic lethality in tumor cells producing 2HG: qHTS for the HT-1080-NT fibrosarcoma cell line. HT-1080-NT fibrosarcoma viability, CellTiter-Glo ATP luminescence, 48 h. Potency, µM (highest dose often 46.1 µM), without a hit: at the top dose activity, negative = less viability, hits mostly cytotoxic. 360,000 compounds, 1.6% hits. AID 686970, 2013;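 also: NT is the 2HG producing partner of a matched IDH1 knockdown line; potency is read from the fitted curve at half-maximal effect; 0% = DMSO-treated cells and -100% = media-only wells without cells; nearly all actives have a fitted effect of over 55% in size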
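Luminescent CellTiter-Glo readout after 48 hours of compound exposure at 37 degrees C defined viability of HT-1080-NT cells. Activity was normalized to DMSO wells and cell-free media wells; concentration-response curves were fitted and assigned curve classes.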
* hit, by the source's call; [ ] = remark or other dose. Unless noted, calls follow the shape of the dose curve; as a rule, active = well fitted curve in the direction sought with a large enough effect; inconclusive = small, poorly fitted or top-dose-only effect, or another doubt; inactive = no such curve, though single readings can be large; an effect the other way counts as inactive or inconclusive. Unless noted, % is scaled to controls: 0 for no effect and ±100 for the full control effect.

Cc1c(C)n(Cc2ccc(Cl)cc2)c2ccc(C(=O)NCCN3CCOCC3)cc12 was read as TDP1 cell CPT inconclusive, HT1080 IDH1KD tx inconclusive, DT40 TDP1 no CPT inconclusive, IL1B secr inh 0.0 and HT1080NT lethal inconclusive.
`COC/C=C/C1=CC2=CC(=O)C(C)(OC(=O)c3cnc4ccccc4n3)C(=O)C2=CN1c1ccccc1` (stereo not drawn) gave TDP1 cell CPT inconclusive, HT1080 IDH1KD tx 2.5%, DT40 TDP1 no CPT 16.4µM*, IL1B secr inh 21.0 and HT1080NT lethal -1.1%.
For CCCn1c(SCC(=O)Nc2cccc(C)n2)nnc1-c1ccco1 the results were TDP1 cell CPT -7.6%, HT1080 IDH1KD tx 9.8%, DT40 TDP1 no CPT -14.6%, IL1B secr inh 29.9 and HT1080NT lethal 11.0%.
Screening O=C(O)C1CCCN1C(=O)C1CCN(S(=O)(=O)c2cccc(C(F)(F)F)c2)CC1 (stereo not drawn) returned TDP1 cell CPT -2.0%, HT1080 IDH1KD tx 11.2%, DT40 TDP1 no CPT -4.9%, IL1B secr inh 18.3 and HT1080NT lethal 2.6%.
Screening CCc1ccc(S(=O)(=O)c2cnc3ccc(OC)cc3c2N2CCCC(C)C2)cc1 (stereo not drawn) returned TDP1 cell CPT 16.4µM* and DT40 TDP1 no CPT inconclusive.
For COc1ccc(CCNC(=O)COC(=O)CSc2ccc([N+](=O)[O-])cc2)cc1OC the results were TDP1 cell CPT -0.1%, HT1080 IDH1KD tx 4.1%, DT40 TDP1 no CPT 8.1%, IL1B secr inh 1.5 and HT1080NT lethal -2.2%.
For COc1cccc(C(=O)NCCS(=O)(=O)N(C)Cc2ccccc2)c1 the results were TDP1 cell CPT -13.2%, HT1080 IDH1KD tx 14.0%, DT40 TDP1 no CPT inconclusive, IL1B secr inh 14.4 and HT1080NT lethal 6.2%.
Screening NC(=O)C1CCN(C(=O)c2ccccc2NC(=O)c2nsc3ccccc23)CC1 returned TDP1 cell CPT inconclusive and DT40 TDP1 no CPT -8.0%.
`CCCn1c(C(CO)Nc2nc(C)cs2)nc2ccccc21` (stereo not drawn) gave TDP1 cell CPT 4.8%, HT1080 IDH1KD tx 0.1%, DT40 TDP1 no CPT -15.6%, IL1B secr inh 7.7 and HT1080NT lethal 9.1%.
For OC(CNc1ccnc2cc(Cl)ccc12)CNC1CCCCC1 (stereo not drawn) the results were TDP1 cell CPT 18.4µM*, HT1080 IDH1KD tx 20.6µM*, DT40 TDP1 no CPT 16.4µM*, IL1B secr inh -114.5* and HT1080NT lethal 20.6µM*.
For COc1ccc(C(CNC(=O)c2ccco2)N2CCOCC2)cc1 (stereo not drawn) the results were TDP1 cell CPT -19.5%, HT1080 IDH1KD tx 4.1%, DT40 TDP1 no CPT 11.2%, IL1B secr inh -3.7 and HT1080NT lethal 4.6%.
C=COCCNC(=O)Nc1ccc(Cl)c(Cl)c1 was read as TDP1 cell CPT 3.8%, HT1080 IDH1KD tx 22.1%, DT40 TDP1 no CPT -0.6%, IL1B secr inh 13.0 and HT1080NT lethal -0.6%.
For CCc1ccccc1NC(=O)c1nnn(Cc2ccc(Cl)cc2)c1N the results were TDP1 cell CPT inconclusive and DT40 TDP1 no CPT 13µM*.
For Cc1nc(S(=O)(=O)N(C)c2ccccc2)c(C#N)c(C)c1Cl the results were TDP1 cell CPT 23.1µM*, HT1080 IDH1KD tx inconclusive, DT40 TDP1 no CPT 23.1µM*, IL1B secr inh inconclusive and HT1080NT lethal inconclusive.
Screening Cc1ccc(C)c(NC(NC(=O)c2cccnc2)C(Cl)(Cl)Cl)c1 (stereo not drawn) returned TDP1 cell CPT 23.1µM*, HT1080 IDH1KD tx -21.1%, DT40 TDP1 no CPT 25.9µM*, IL1B secr inh 11.7 and HT1080NT lethal -23.0%.
`COC(=O)c1ccc(C2C(C#N)=C(N)Oc3cc(O)ccc32)cc1` (stereo not drawn) gave TDP1 cell CPT -8.5%, HT1080 IDH1KD tx 1.2%, DT40 TDP1 no CPT -14.5%, IL1B secr inh -0.5 and HT1080NT lethal -13.0%.
`COc1cccc(/C=C/c2ccc3cccc(O)c3n2)c1` gave TDP1 cell CPT inconclusive, HT1080 IDH1KD tx inconclusive, DT40 TDP1 no CPT 7.31µM*, IL1B secr inh inconclusive and HT1080NT lethal -24.5%.
CCN(CC)CCCNc1cc(C)nc2cc(-c3cccs3)nn12 was read as TDP1 cell CPT 17.9%, HT1080 IDH1KD tx -0.3%, DT40 TDP1 no CPT -3.9%, IL1B secr inh -101.4* and HT1080NT lethal -16.4%.
`O=C(NCc1ccccc1C(F)(F)F)c1cccc2c1C(=O)c1ccc(N3CCC(N4CCCCC4)CC3)cc1S2(=O)=O` gave TDP1 cell CPT 2.31µM*, HT1080 IDH1KD tx -10.6%, DT40 TDP1 no CPT 3.66µM*, IL1B secr inh -103.4* and HT1080NT lethal -4.4%.
Screening O=C(NCc1cccs1)C1CCN(C(=O)N2CCOc3ccccc32)CC1 returned TDP1 cell CPT -22.1% and DT40 TDP1 no CPT -6.9%.
Screening CC(=O)c1cccc(Nc2nc(-c3sc(C)nc3C)cs2)c1 returned TDP1 cell CPT inconclusive, HT1080 IDH1KD tx inconclusive, DT40 TDP1 no CPT inconclusive, IL1B secr inh -57.1* and HT1080NT lethal -15.1%.
`C=CCNc1oc(-c2ccc(OCC)cc2)nc1C#N` gave TDP1 cell CPT inconclusive, HT1080 IDH1KD tx -6.9%, DT40 TDP1 no CPT inconclusive, IL1B secr inh -3.4 and HT1080NT lethal 5.7%.
For COCCn1c(SCC(=O)c2c(N)n(C3CC3)c(=O)[nH]c2=O)nnc1-c1cccc(C)c1 the results were TDP1 cell CPT 0.6%, HT1080 IDH1KD tx 6.2%, DT40 TDP1 no CPT 0.9%, IL1B secr inh 14.7 and HT1080NT lethal 6.8%.
`COc1cc(NC(=O)C/C(C)=N/NC(=O)c2ccccn2)c(OC)cc1Cl` gave TDP1 cell CPT 5.1%, HT1080 IDH1KD tx -0.4%, DT40 TDP1 no CPT -3.6%, IL1B secr inh -59.3* and HT1080NT lethal -18.3%.
CCC(=O)Nc1nnc(S(=O)(=O)N(CC)c2ccc(OC)cc2)s1 was read as TDP1 cell CPT -19.1%, HT1080 IDH1KD tx -6.8%, DT40 TDP1 no CPT -29.1%, IL1B secr inh 19.5 and HT1080NT lethal 6.9%.
For CCc1nc(C)cc2c1sc1ccccc12 the results were TDP1 cell CPT -10.6%, HT1080 IDH1KD tx -1.7%, DT40 TDP1 no CPT inconclusive and HT1080NT lethal 1.7%.
`Cc1ccc(S(=O)(=O)c2cn(C)c3cc(N4CCCC(C)C4)c(F)cc3c2=O)c(C)c1` (stereo not drawn) gave TDP1 cell CPT 23.1µM* and DT40 TDP1 no CPT 23.1µM*.
